In PubChem BioAssay (EPA / NIEHS) one finds AC50 and outcome data, which are given here for one compound.

The structures appear in SMILES notation. Records with an inconclusive call do not appear. Activity calls are given as the source filed them. The calls were made as follows, unless noted: active = hit-call score of the fitted dose curve at least 0.9, where 1 is the maximum; inactive = score below 0.9.

A short description of test [1]: CCTE_Mundy_HCI_Cortical_NOG_NeuriteCount: CCTE's Neurite Outgrowth Assay in rat cortical cells for Neurite Count, Mundy Lab (AID 2284212).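 Also: cells fixed about two days after chemical exposure began.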 The gist of the method: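 Rat cortical primary cells; compound added 2 h post-plating, 1/10 dilution of working solution. Anti-betaIII-tubulin/AF488 ICC; ArrayScan neurite count vs DMSO.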
The nature of test [2]: CCTE_Mundy_HCI_Cortical_NOG_NeuriteLength: CCTE's Neurite Outgrowth Assay in rat cortical cells for Neurite Length, Mundy Lab (AID 2284213).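 Also: neurites imaged about 48 to 50 h after chemical exposure began.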 The gist of the method: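 First, rat primary cortical cells were plated and, 2 h later, given test chemical as a 1/10 dilution. Finally, βIII-tubulin immunostaining enabled automated imaging of neurite length.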
Test [3] can be described thus: CCTE_Mundy_HCI_Cortical_Synap_Neur_Matur_NeuriteSpotCountPerNeuron: CCTE's Synaptogenesis and Neurite Maturation Assay in rat cortical cells for Neurite Spot Count per Neuron Count, Mundy Lab (AID 2284215). The procedure, abridged:
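Rat primary cortical cultures given AraC at DIV 5, dosed from DIV 7 to DIV 12 with media change. Fixed, stained for MAP2, synaptophysin and Hoechst; neurite-associated synaptophysin puncta per neuron quantified by high-content imaging versus DMSO.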

Test [4] is described as follows: CCTE_Mundy_HCI_Cortical_Synap_Neur_Matur_SynapseCount: CCTE's Synaptogenesis and Neurite Maturation Assay in rat cortical cells for Synapse Count, Mundy Lab (AID 2284218). The procedure, abridged:
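Endpoint: synapses/neuron by HCI (synaptophysin puncta on MAP2-labelled neurites, Hoechst nuclei). Rat primary cortical cells, AraC DIV 5, dosed DIV 7, fixed DIV 12; DMSO negative control.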

The nature of test [5]: CCTE_Mundy_HCI_Cortical_Synap_Neur_Matur_NeuriteCount: CCTE's Synaptogenesis and Neurite Maturation Assay in rat cortical cells for Neurite Count, Mundy Lab (AID 2284222).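 Also: exposure from day 7 to day 12 in vitro with readout at day 12.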 The gist of the method:
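Rat cortical neurons, 96-well; AraC DIV 5; chemical + media change DIV 7; end DIV 12. Fix PFA/Hoechst, anti-MAP2 + anti-synaptophysin IF. HCI neurite count vs DMSO baseline.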

Test [6] in a line: CCTE_Mundy_HCI_Cortical_Synap_Neur_Matur_CellBodySpotCount: CCTE's Synaptogenesis and Neurite Maturation Assay in rat cortical cells for Cell Body Spot Count, Mundy Lab (AID 2284223). The procedure, abridged: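 Primary rat cortical cultures, AraC added at DIV 5; dosed DIV 7 through DIV 12 […]. Fixed, stained for MAP2 and synaptophysin with Hoechst; cell body-associated synaptophysin puncta per neuron counted by high-content imaging, loss vs DMSO.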

The nature of test [7]: UKN2_HCS_IMR90_cell_viability: Viability Assessment in the University of Konstanz (UKN) Leist Lab Neural Crest Cell Migration Assay in human induced IMR90 Pluripotent Stem Cells (UKN2) (AID 2284233).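 Also: viability of neural crest cells differentiated from IMR90 iPSC measured by calcein-AM fluorescence imaging; cells exposed to compound for 24 h after a 24 h migration phase.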 The gist of the method:
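cMINC format, iPSC-derived neural crest (IMR90); 24 h migration (EGF/FGF, N2-S), then 24 h toxicant. Calcein-AM/H-33342 stain 30 min; fluorescence intensity by HCS; DMSO-normalised, bidirectional fitting.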

Test [8] in a line: CCTE_Mundy_HCI_hNP1_Casp3_7: CCTE's Caspase-Glo 3/7 Assay in human neuroprogenitor cells for Apoptosis, Mundy Lab (AID 2284240). The gist of the method:
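Neuroepithelial-lineage stem cells from WA09 embryonic cells were treated with chemicals after 40–44 h of culture. Twenty-four hours later, caspase-3/7 activation was detected luminescently after a 30 min room-temperature reagent step, with DMSO as baseline.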

A short description of test [9]: CCTE_Mundy_HCI_hNP1_CellTiter: CCTE's Cell Titer-Glo 2 Assay in human neuroprogenitor cells for Viability, Mundy Lab (AID 2284241; active = hit-call score of the fitted dose curve at least 0.9, where 1 is the maximum). The procedure, abridged:
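Measures ATP content in human neural progenitors derived from WA09 embryonic cells. Read-out at 26.5 hours after dosing, with DMSO serving as the negative control and baseline.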
(In general: In ATP-based viability assays light output follows the ATP content of the culture.)

Test [10] can be described thus: IUF_NPC2c_oligodendrocyte_migration_120hr: Leibniz Research Institute for Environmental Medicine (IUF) 120-hour Neural Progenitor Cell Migration Assay for Oligodendrocyte Migration (NPC2c) (AID 2284297).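 Also: O4-positive oligodendrocyte migration distance divided by radial glia migration distance.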 The gist of the method: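 Human fetal neural progenitor spheres (0.3 mm) are plated on poly-D-lysine/laminin in N2 differentiation medium and exposed for 120 h, with half-medium renewal at day 3. Oligodendrocyte (O4+) migration distance comes from ICC imaging, normalised to radial glia migration.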

Test [11] is described as follows: IUF_NPC2a_radial_glia_migration_120hr: Leibniz Research Institute for Environmental Medicine (IUF) 120-hour Neural Progenitor Cell Migration Assay for Radial Glia Migration (NPC2a) (AID 2284298). The gist of the method: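 Human fetal-cortex neural progenitor spheres (0.3 mm) plated on poly-D-lysine/laminin in N2 differentiation medium, exposed 120 h at 37C with half-medium renewal at day 3. Radial glia migration distance (um) measured from Hoechst-stained nuclei images; DMSO baseline.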

Test [12] in a line: IUF_NPC2a_radial_glia_migration_72hr: Leibniz Research Institute for Environmental Medicine (IUF) 72-hour Neural Progenitor Cell Migration Assay for Radial Glia Migration (NPC2a) (AID 2284299). The gist of the method: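 Spheres of human primary neural progenitors migrate on poly-D-lysine/laminin under compound exposure at 37C, 5% CO2. The 72 h radial glia migration distance comes from brightfield images, measured manually.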

Test [13] in a line: IUF_NPC2b_neuronal_migration_120hr: Leibniz Research Institute for Environmental Medicine (IUF) 120-hour Neural Progenitor Cell Migration Assay for Neuron Migration (NPC2b) (AID 2284300). The gist of the method: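 0.3 mm hNPC spheres on poly-D-lysine/laminin in N2 differentiation medium exposed 120 h, half-medium refresh day 3; 7 concentrations, DMSO max 0.1%. Neuron (TUBB3) distance from sphere core by ICC imaging, normalised to radial glia migration.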

Test [14] is described as follows: IUF_NPC3_neuronal_differentiation_120hr: Leibniz Research Institute for Environmental Medicine (IUF) 120-hour Neuronal Differentiation Assay (NPC3) (AID 2284301). The gist of the method:
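Neuronal differentiation of primary human neural progenitors measured by high-content imaging: percent TUBB3+ of Hoechst+ nuclei within migrated area at 120 h, seven-point serial dilution plus solvent control, gain or loss relative to DMSO.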

Test [15] in a line: IUF_NPC4_neurite_length_120hr: Leibniz Research Institute for Environmental Medicine (IUF) 120-hour Neuronal Morphology Assay for Neurite Length (NPC4) (AID 2284302). The procedure, abridged:
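Neurons from differentiating human fetal neural progenitor spheres are scored for average neurite length after five days of compound exposure. Fitting uses DMSO as negative control.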

Test [16] can be described thus: IUF_NPC5_oligodendrocyte_differentiation_120hr: Leibniz Research Institute for Environmental Medicine (IUF) 120-hour Oligodendrocyte Differentiation Assay (NPC5) (AID 2284304; active = hit-call score of the fitted dose curve at least 0.9, where 1 is the maximum;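 also: primary human fetal neural progenitor spheres plated to migrate and differentiate; share of O4-positive cells among Hoechst nuclei found by CNN image analysis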). The gist of the method: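 Human fetal neural progenitor spheres (0.3 mm) plated on poly-D-lysine/laminin in N2 differentiation medium and exposed for 120 h at 7 concentrations, with half-medium renewal at day 3. O4-positive cells identified by CNN, expressed as percent of Hoechst nuclei.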

The nature of test [17]: IUF_NPC2-5_cytotoxicity_72hr: Cytotoxicity Assessment at 72 hours in the Leibniz Research Institute for Environmental Medicine (IUF) Neural Progenitor Cell Migration and Differentiation Assay for Cytotoxicity (NPC2-5) (AID 2284306; active = hit-call score of the fitted dose curve at least 0.9, where 1 is the maximum;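 also: LDH release into supernatant measured by resorufin fluorescence marking membrane damage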). The procedure, abridged: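 Primary human neural progenitor spheres migrate and differentiate on laminin. Compound is present from the start of differentiation, with DMSO kept at or below 0.1%. At 72 h, supernatant LDH is quantified fluorometrically, with values fitted in the positive direction.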

A short description of test [18]: IUF_NPC2-5_cytotoxicity_120hr: Cytotoxicity Assessment at 120 hours in the Leibniz Research Institute for Environmental Medicine (IUF) Neural Progenitor Cell Migration and Differentiation Assay (NPC2-5) (AID 2284307; active = hit-call score of the fitted dose curve at least 0.9, where 1 is the maximum). The procedure, abridged:
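Human fetal (GW 16-19) neural progenitor spheres (0.3 mm) plated on poly-D-lysine/laminin in N2 differentiation medium, exposed 120 h with half-medium renewal at day 3; 7 concentrations plus solvent control, DMSO ≤0.1%. LDH release in supernatant read by resorufin fluorescence.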

The nature of test [19]: IUF_NPC2-5_cell_number_120hr: Cell Number Assessment at 120 hours in the Leibniz Research Institute for Environmental Medicine (IUF) Neural Progenitor Cell Migration and Differentiation Assay (NPC2-5) (AID 2284308).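 Also: count of Hoechst-stained nuclei in migration zone around plated human neural progenitor spheres.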 The gist of the method: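 Human fetal neural progenitor spheres (0.3 mm) plated on poly-D-lysine/laminin in N2 differentiation medium, exposed five days across 7 concentrations with half-medium refresh at day 3. Hoechst-positive nuclei counted in migration area at 120 h, relative to DMSO.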

Test [20] can be described thus: IUF_NPC2-5_viability_120hr: Viability Assessment at 120 hours in the Leibniz Research Institute for Environmental Medicine (IUF) Neural Progenitor Cell Migration and Differentiation Assay (NPC2-5) (AID 2284312). The gist of the method:
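Human fetal (GW 16-19) neural progenitor spheres of 0.3 mm were plated on poly-D-lysine/laminin in N2 differentiation medium and exposed from day 0 for 120 h, with half-medium refresh at day 3. Viability was read as alamar blue resazurin-to-resorufin fluorescence against DMSO.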

Test [21] can be described thus: IUF_NPC1_cytotoxicity_72hr: Cytotoxicity Assessment at 72 hours in the Leibniz Research Institute for Environmental Medicine (IUF) Neural Progenitor Cell Proliferation Assay (NPC1) (AID 2284332; active = hit-call score of the fitted dose curve at least 0.9, where 1 is the maximum;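 also: rising LDH signal means more cytotoxicity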). The procedure, abridged: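 Readout is fluorescence from LDH-dependent resazurin conversion, sampled from culture medium after compound contact lasting 72 h. Each well holds one 0.25-0.35 mm human progenitor sphere kept at 37C, 5% CO2 with EGF and FGF.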

Test [22] in a line: CCTE_Mundy_HCI_iCellGluta_NOG_NeuronCount: CCTE's Neurite Outgrowth Assay in iCellGluta cells for Neuron Count, Mundy Lab (AID 2284340; active = hit-call score of the fitted dose curve at least 0.9, where 1 is the maximum;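 also: cells fixed about 48 h after compound addition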). The procedure, abridged: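 Neuron count read by automated high-content imaging of Hoechst 33342 and betaIII-tubulin/Alexa Fluor-488 labelling in human iPSC glutamatergic neurons. Activity fitted relative to DMSO.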
Test [23] can be described thus: CCTE_Mundy_HCI_iCellGluta_NOG_NeuriteCount: CCTE's Neurite Outgrowth Assay in iCellGluta cells for Neurite Count, Mundy Lab (AID 2284342; active = hit-call score of the fitted dose curve at least 0.9, where 1 is the maximum;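 also: chemical exposure about 48 hours starting 2 hours after plating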).

Consider `CCOP(=O)(OCC)SCSC(C)(C)C`, for which the half-maximal activity concentration (AC50) (commonly the concentration at which the activity in the assay is half-maximal) was 75.4 µM (active) in test [1], 49.5 µM (active) in [2], 0.875 µM (active) in test [11] and 21.9 µM (active) in [23]. Besides, the compound was classed as inactive in test [3], in [4], in [5], in test [6], in test [7] and in test [8]. Also, the result in [9], in [10], in [12], in test [13], in test [14] and in test [15] was inactive. Further, the compound was classed as inactive in [16], in [17], in test [18], in [19], in test [20] and in test [21]. Moreover, the compound was classed as inactive in test [22].
